Compound activity: PubChem, several laboratories
Rows were chosen to be rich in hits. Some 1.8% of all compounds tested hit in one or more screens of this group.
Mtb hypoxia rep: Mtb hypoxia fluorescent reporter inhibition; M. tuberculosis hypoxia-regulated fluorescent reporter, fluorescence; fluorescence inhibition, % (concentration not given with the values); actives 0.1% (n = 300,000); in the data active = fluorescence inhibition mostly above about 23%, no sharp cut-off; inactive = mostly below about 17%
RN4220 kill: kills Staphylococcus aureus RN4220 | S. aureus RN4220 growth, OD600, 16 h | inhibition, % (test concentration not listed) | actives 0.33% (n = 330,000) | AID 1259311; in the data active = inhibition above about 85%;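 note: plate controls were untreated cells for no effect and reference antibiotic for full effect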
Sa ugtP lethal: growth inhibition of S. aureus ugtP deletion strain; S. aureus RN4220 ugtP deletion, OD600 growth, 16 h; growth inhibition, % (concentration not given with the values); actives 0.54% (n = 330,000); in the data active = growth inhibition above about 68%;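 note: plate controls were untreated wells for no effect and antibiotic for full effect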
PfHsp40 rescue: restores yeast growth despite PfHsp40 toxicity; S. cerevisiae expressing PfHsp40, growth rescue, ATP luminescence; growth rescue, % at 12.5 µM; actives 0.68% (n = 340,000); in the data active = growth rescue above about 28%, passing the limit was not always enough;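 note: yeast W303a lacking pdr1 and pdr3 grown in galactose medium; growth measured after three days at 30 °C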
VHR inh abs: DUSP3 (human) phosphatase inhibition. P51452. recombinant VHR phosphatase, pNPP absorbance. inhibition, % at 13.3 µM. actives 0.52% (n = 290,000). AID 1654; in the data active = inhibition above about 50%
Target sequence (P51452 whole entry, looked up): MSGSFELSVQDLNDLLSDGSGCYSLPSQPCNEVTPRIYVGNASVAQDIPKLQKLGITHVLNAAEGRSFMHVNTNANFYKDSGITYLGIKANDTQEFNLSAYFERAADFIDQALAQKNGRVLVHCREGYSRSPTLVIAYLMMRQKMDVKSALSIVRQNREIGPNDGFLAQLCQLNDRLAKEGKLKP
PriA SSB inh: K. pneumoniae PriA-SSBct interaction inhibition; AlphaScreen SSBct-PriA binding, biotinylated peptide; inhibition, % at 33 µM; actives 0.6% (n = 430,000); in the data active = inhibition mostly above about 37%, no sharp cut-off; inactive = mostly below about 20%;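 note: plate controls were negative control peptide for no effect and reference peptide for full effect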
Active calls of the source: *; x = not tested or not shown.

SMILES | Mtb hypoxia rep | RN4220 kill | Sa ugtP lethal | PfHsp40 rescue | VHR inh abs | PriA SSB inh
O=C(NC1CCSc2ccccc21)c1cccc(Br)c1 (stereo unspecified) | -2.8 | 3.0 | -4.4 | 94.1* | -3.0 | -5.8
N#CC(=Cc1ccc(O)c([N+](=O)[O-])c1)c1nc2ccccc2s1 | x | 96.2* | 96.5* | x | x | x
C=C1CC[C@@]2(O)[C@H]3Cc4ccc(O)c5c4[C@@]2(CCN3CC2CC2)[C@H]1O5 | x | x | x | -0.1 | 0.9 | 41.0*
COc1ccc(CCS(=O)(=O)NC[C@@H](O)Cc2ccccc2)cc1 | x | x | x | x | x | -4.0
CN1CCN(c2cc(N3CCc4ccccc4C3)c(F)cc2[N+](=O)[O-])CC1 | -7.1 | -6.6 | -16.2 | -0.3 | 2.9 | 40.6*
COCC(=O)NCCn1ncc2c(=O)n(Cc3cccc(C(F)(F)F)c3)cnc21 | x | x | x | x | x | -14.0
O=C(COc1ccc2ccccc2c1)NCCOc1ccc2c(c1)OCO2 | x | x | x | x | x | 37.0*
O=C(CSc1ccc(-c2ccccn2)nn1)Nc1ccccc1Cl | x | x | x | x | x | 64.7*
CCN(CC)CCN(C(=O)c1ccc(C(=O)c2ccccc2)cc1)c1nc2c(F)cc(F)cc2s1 | x | x | x | x | x | 3.0
COc1ccc(N2CCN(c3oc(-c4ccc(OC)c(OC)c4)nc3C#N)CC2)cc1 | 4.6 | 3.1 | -17.7 | 0.2 | 15.9 | -6.8
CCOC(=O)Nc1cccc(Nc2ccccc2)c1 | 8.0 | -2.4 | -0.6 | 0.2 | -0.6 | -0.6
COc1cc(/C=C/C(=O)NCCn2c(C)cc3ccccc32)cc(OC)c1OC | 2.4 | -10.2 | -5.5 | 0.4 | -3.6 | 48.4*
CC(C)(C)NC(=O)N1CCC(CNC(=O)CCc2ccccc2Br)CC1 | x | x | x | x | x | -9.0
C=C(C)C1Cc2c(C)nn(-c3nc(C)cc(C)n3)c2C1 (stereo unspecified) | 8.6 | -19.0 | -2.8 | 113.2* | 15.4 | 3.0
CCC(=O)Nc1nnc(S(=O)(=O)N2c3ccccc3CC2C)s1 (stereo unspecified) | 2.1 | 6.7 | -0.2 | 0.6 | -6.2 | 100.5*
Cc1cccc(CC(=O)NCCn2c(C)cc3ccccc32)c1 | 10.2 | -5.8 | -4.7 | -0.9 | 1.7 | 37.9
COCCn1nc(CNC(=O)c2nc3ccccc3s2)cc1-c1ccco1 | x | x | x | x | x | 3.0
Oc1c(Br)cc(Br)c2cccnc12 | x | x | x | 148.5* | x | -8.4
O=C(NCC1CCCO1)c1n[nH]nc1-c1ccc(F)cc1 (stereo unspecified) | x | x | x | x | x | -13.0
CN(C)C(=O)Cn1cc(-c2ccc(F)cc2)cn1 | x | x | x | x | x | 38.0*
CCC(=O)NC(c1ccco1)c1cc(Cl)c2cccnc2c1OC (stereo unspecified) | 7.4 | 3.4 | 3.0 | -0.6 | x | 0.9
COc1ccc(C(=O)OCC(=O)Nc2nnc(-c3ccccc3)o2)cc1 | -3.8 | 12.2 | -7.7 | 0.4 | 10.5 | -0.1
O=C(Nc1nc(-c2ccc3c(c2)OCO3)cs1)c1ccc2c(c1)CCCC2 | x | x | x | x | x | 2.0
O=C(Nc1nnc(C2CCCCC2)s1)c1ccccn1 | x | x | x | x | x | 70.5*
CN(C)CCN(C(=O)c1ccc(Cl)s1)c1nc2ccc(S(C)(=O)=O)cc2s1 | x | x | x | x | x | -10.0
SMILES | Mtb hypoxia rep | RN4220 kill | Sa ugtP lethal | PfHsp40 rescue | VHR inh abs | PriA SSB inh
Cc1ccc2cc(CCNC(=S)NCCn3ccc4ccccc43)c(=O)[nH]c2c1 | x | x | x | x | x | 46.0*
O=Nc1c(-c2c(O)[nH]c3cc(Br)ccc23)[nH]c2ccccc12 | 25.5 | 100.5* | 99.9* | 1.2 | 9.5 | 23.8
COCCCN1C(=O)C(=O)C(=C(O)c2ccc(OC)cc2)C12C(=O)N(C)c1ccccc12 (stereo unspecified) | x | x | x | x | x | -3.0
OCCCn1c(C2CCCN2c2nc(-c3ccc(F)cc3)cs2)nc2cc(C(F)(F)F)ccc21 (stereo unspecified) | 14.9 | -18.4 | -1.9 | 145.2* | x | 2.8
COc1ccc(OC)c(NC(=O)c2nnn(CCc3ccccc3)c2N)c1 | x | 1.5 | 7.7 | -0.6 | -12.8 | 5.7
COc1cc(C=NNC(=S)NC(C)C)ccc1OCC(=O)Nc1c(C)cc(C)cc1C | 5.7 | 7.7 | 6.4 | x | x | -7.5
Cc1cc(N2CCCCC2)nc(-c2ccc(Br)cc2)n1 | 17.4 | -2.0 | 86.5* | -0.7 | 4.7 | -12.9
COc1cc(C=NNC(=O)c2ccccn2)ccc1OC(=O)c1cccs1 | 9.6 | 5.5 | 10.6 | x | x | -0.8
COc1ccc(-c2nc(C#N)c(N3CCCN(C)CC3)o2)cc1 | x | x | x | x | x | 69.3*
Cc1ccc(N(CC(=O)NCc2cccs2)S(=O)(=O)c2cccs2)cc1 | x | -3.2 | -5.8 | -0.9 | -6.6 | -10.8
CCOC(=O)/C=C/C(=O)Nc1cccc([N+](=O)[O-])c1 | 14.3 | 7.9 | 6.4 | 189.3* | -1.0 | -20.3
O=C(Nc1cc([N+](=O)[O-])ccc1F)c1cnc2n(c1=O)CCS2 | x | x | x | x | x | 0.0
O=c1oc2ccccc2cc1-c1nc2ccccc2o1 | 8.1 | 15.2 | -0.3 | 0.2 | 16.5 | -6.9
CCC1CCCCN1CCCNC(=O)c1cn(C)c2ccc(S(=O)(=O)N(C)C3CCCCC3)cc2c1=O (stereo unspecified) | 1.0 | 1.6 | 0.0 | 38.2* | 20.4 | 3.4
Cc1ccc(OCCCC(=O)Nc2ccc3c(c2)OCO3)c(C)c1 | x | x | x | x | x | 36.0*
COc1ccc(-c2c(-c3cc(OC)cc(OC)c3)sc3ccc(OC)cc23)cc1 | 8.5 | -8.5 | 92.1* | -0.9 | x | -2.8
CCc1nc(NCCC(C)C)c(C#N)c2c1CCCC2 | 1.9 | 0.5 | 87.8* | -1.4 | 5.7 | -3.6
O=C(NCC(c1cccc2ccccc12)N1CCCC1)C(=O)Nc1ccc2c(c1)OCCO2 (stereo unspecified) | x | x | x | x | x | 48.0*
Nc1c(Cl)ncnc1NN=Cc1ccccn1 | 1.8 | -3.1 | -5.3 | x | x | 110.4*
Cc1ccc2cc(C=NNC(=O)CN3CCCCC3)c(Cl)nc2c1 | 8.0 | 3.5 | -1.3 | x | x | -9.6
C/C=N/NC(=O)c1cc(Br)ccc1O | x | x | x | 0.2 | -0.2 | x
Cc1oncc1C(=O)NCc1ccnc(-c2ccsc2)c1 | x | x | x | x | x | -6.0
COc1ccc(Nc2nc(-c3cccs3)nc3ccccc23)cc1 | -3.0 | 10.5 | 95.4* | 3.2 | 1.7 | -39.6
Cc1ccc(OCCCC(=O)Nc2ccc(S(=O)(=O)N3CCOCC3)cc2)cc1 | 30.4* | 1.9 | 4.6 | 0.6 | x | -12.3
CC(=NNC(=O)c1nnn(-c2nonc2N)c1CN(C)c1ccccc1)c1ccccn1 | -1.8 | 13.1 | -4.1 | x | x | 90.3*
Cc1ccsc1C=NNC(=O)c1ccccn1 | x | x | x | x | x | -2.2
CCCN1CCCc2cc(CCNC(=O)C(=O)Nc3cc(C)nc4ccccc34)ccc21 | x | x | x | x | x | 8.0
